An excerpt weighted towards active compounds, which were near 4% of everything screened.
Mtb betalactam: beta-lactam sensitization of Mtb H37Rv; AID 434955; actives 0.27% (n = 330,000); M. tuberculosis H37Rv growth with meropenem, percent inhibition; inhibition, % at 25 µM; call rule not given here;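 further: growth measured after seven days incubation then overnight dye step; 0% = bacteria only wells and 100% = bacteria with antibiotic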
FBA Mtb inh: Mtb fructose-bisphosphate aldolase inhibition | inhibition, % at 1 µM | AID 588726 | actives 2.3% (n = 360,000) | P9WQA3 | purified M. tuberculosis FBA, fluorescence read-out;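 further: 0% = vehicle and 100% = reference inhibitor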
Target sequence (P9WQA3 whole entry, looked up): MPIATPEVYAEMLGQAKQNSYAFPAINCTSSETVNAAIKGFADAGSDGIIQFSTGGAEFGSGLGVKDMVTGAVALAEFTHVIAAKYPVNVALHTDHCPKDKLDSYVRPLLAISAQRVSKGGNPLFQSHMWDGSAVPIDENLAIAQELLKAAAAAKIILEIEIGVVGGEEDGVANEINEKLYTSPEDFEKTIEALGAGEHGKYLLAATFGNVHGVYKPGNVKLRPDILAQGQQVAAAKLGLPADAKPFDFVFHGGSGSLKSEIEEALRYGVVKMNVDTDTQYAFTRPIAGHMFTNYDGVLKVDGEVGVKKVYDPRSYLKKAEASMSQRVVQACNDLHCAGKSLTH
GDH-TPI counter-1: inhibits GDH-TPI coupling enzymes, artifact for Mtb FBA screen; GDH-TPI coupled enzyme counterscreen, NADH absorbance; inhibition, % at 4.8 µM; actives 1.2% (n = 360,000); AID 588335; in the data active means inhibition above about 30%;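 further: 0% = DMSO wells and 100% = wells lacking the enzyme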
RecA splice inh: Mtb RecA intein splicing inhibition. cell-free RecA intein splicing, fluorescence. inhibition, % (no concentration beside the values). actives 0.75% (n = 290,000). AID 2221; in the data active means inhibition above about 30%;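 further: 0% = vehicle wells and 100% = reference inhibitor control wells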
Rv3671c inh: inhibits the M. tuberculosis serine protease Rv3671c. AID 2606. inhibition, % at 5.96 µM. actives 0.048% (n = 320,000); in the data active means inhibition above about 38%;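 further: extracellular domain of Rv3671c used as enzyme; 0% = enzyme with DMSO and 100% = no enzyme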
UGM FP inh: blocks M. tuberculosis UGM enzyme | P9WIQ1 | purified UGM, fluorescence polarization probe displacement | inhibition, % at 10 µM | actives 0.06% (n = 320,000); in the data active means inhibition above about 10%, passing the limit was not always enough
Mtb FBA inh conf: confirmation of M. tuberculosis fructose-bisphosphate aldolase inhibitors; shares compounds with FBA Mtb inh; inhibition, % at 1 µM; actives 78% (n = 5,600); purified M. tuberculosis FBA, fluorescence read-out;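 further: 0% = vehicle wells and 100% = reference inhibitor wells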
GDH-TPI counter-2: counter-screen for M. tuberculosis FBA inhibitors: GDH-TPI coupled enzyme inhibition | shares compounds with FBA Mtb inh | GDH-TPI coupled enzyme counterscreen, fluorescence | inhibition, % at 1 µM | actives 81% (n = 5,600) | AID 652141; in the data active means inhibition above about 10%
* hit, by the source's call. Unless noted, no stated cut-off is given here; in the data, active means inhibition above about 27%; inactive means the rest.

Results for COC(=O)C1=CN(CC2CCCO2)C=C(C(=O)OC)C1c1ccsc1 (configuration not stated) ?
Mtb betalactam: 6.6; FBA Mtb inh: 82.7*; GDH-TPI counter-1: 0.0; RecA splice inh: -165.5; Rv3671c inh: -4.5; UGM FP inh: -1.5; Mtb FBA inh conf: 4.0; GDH-TPI counter-2: -7.7

Results for COC(=O)c1ccc2[nH]c(C)cc(=O)c2c1 ?
Mtb betalactam: -8.5; FBA Mtb inh: 33.7*; GDH-TPI counter-1: 11.0; RecA splice inh: -0.6; Rv3671c inh: -10.3; UGM FP inh: 0.6; Mtb FBA inh conf: 95.3*; GDH-TPI counter-2: 84.5*

How did Cc1cccnc1C(NC(=O)C1CCN(CCCOc2ccc(F)cc2)CC1)c1ccccc1 (configuration not stated) do in these assays?
FBA Mtb inh: -3.0; GDH-TPI counter-1: 8.8

What do the screens show for `Oc1ccc(-c2nccs2)cc1`?
FBA Mtb inh: 47.4*; GDH-TPI counter-1: 18.4; Mtb FBA inh conf: 108.3*; GDH-TPI counter-2: 86.2*

What do the screens show for `Cc1cc(Cl)c2oc(C(=O)N3CCCCC3CCN3CCCC3=O)c(C)c2c1` (configuration not stated)?
Mtb betalactam: 1.2; FBA Mtb inh: 3.1; GDH-TPI counter-1: -2.1; RecA splice inh: 0.4; Rv3671c inh: 8.1; UGM FP inh: 0.4

What do the screens show for `CC(=O)Nc1ccc(N=Cc2c(O)c(C(=O)Nc3ccccc3)cc3ccccc23)cc1`?
Mtb betalactam: 20.9; RecA splice inh: -6.8; Rv3671c inh: 4.6; UGM FP inh: 6.4

Results for Cc1ccc(N2C(=O)c3ccccc3NC2c2ccccc2O)cc1 (configuration not stated) ?
Mtb betalactam: 4.6; FBA Mtb inh: 16.6; GDH-TPI counter-1: 14.0; RecA splice inh: -1.2; Rv3671c inh: -7.6; UGM FP inh: 0.0

How did COc1ccc2c(c1)CCC1(C)CC(=O)C=C21 (configuration not stated) do in these assays?
FBA Mtb inh: 39.1*; GDH-TPI counter-1: 36.9*; Mtb FBA inh conf: 45.6*; GDH-TPI counter-2: 44.8*

Results for COc1cccc(C=Nc2ccccc2C(=O)Nc2ccccc2)c1O ?
Mtb betalactam: -5.0; FBA Mtb inh: 29.5*; GDH-TPI counter-1: 3.0; RecA splice inh: 1.2; Rv3671c inh: 1.8; UGM FP inh: 0.0; Mtb FBA inh conf: 129.2*; GDH-TPI counter-2: 107.0*

What do the screens show for `COc1ccc(-c2c(C)oc3c(CN4CCN(C)CC4)c(O)ccc3c2=O)cc1`?
Mtb betalactam: -3.4; FBA Mtb inh: 101.8*; GDH-TPI counter-1: 19.7; RecA splice inh: -3.4; Rv3671c inh: 1.1; UGM FP inh: 0.9; Mtb FBA inh conf: 63.0*; GDH-TPI counter-2: 39.6*

How did CC1CCCC(C)N1C(=O)c1cc(-c2ccc3c(c2)OCO3)on1 (configuration not stated) do in these assays?
Mtb betalactam: 54.8; FBA Mtb inh: -1.8; GDH-TPI counter-1: 0.0; RecA splice inh: 1.2; Rv3671c inh: 0.2; UGM FP inh: -1.4

What do the screens show for `N#Cc1nc(Cc2cccc3ccccc23)oc1NCCN1CCCCC1`?
Mtb betalactam: -6.3; FBA Mtb inh: 2.5; GDH-TPI counter-1: 7.1; RecA splice inh: 1.4; Rv3671c inh: 5.3; UGM FP inh: 3.3

What do the screens show for `O=C(CCCSc1nc2ccccc2c(=O)[nH]1)c1ccc(F)cc1`?
Mtb betalactam: 7.7; FBA Mtb inh: 1.8; GDH-TPI counter-1: 0.0; RecA splice inh: 0.4; Rv3671c inh: -16.2; UGM FP inh: 0.3

What do the screens show for `Cc1cc(C)nc(SCC(=O)c2ccc(O)c(O)c2)n1`?
Mtb betalactam: -2.3; FBA Mtb inh: 4.8; GDH-TPI counter-1: 7.4; RecA splice inh: -3.5; Rv3671c inh: -1.8; UGM FP inh: 1.5

How did Cc1cccc(-c2sc(Nc3ccccc3)n[n+]2-c2ccc(F)cc2)c1 do in these assays?
Mtb betalactam: 5.3; FBA Mtb inh: -1.2; GDH-TPI counter-1: 8.5; RecA splice inh: -0.1; Rv3671c inh: -2.3; UGM FP inh: -1.3

Compound activity as filed in PubChem.
